This excerpt belongs to a sample that is enriched for hits.
Lassa entry inh: qHTS for Inhibitors of binding or entry into cells for Lassa Virus | Lassa virus pseudotype entry inhibition, cell reporter | Potency, µM (series often up to 37.9 µM), without a hit: at the top dose activity change, negative = inhibition, hits mostly inhibitors | actives 1.2% (n = 300,000) | AID 540256, 2011; calls by dose curve; tested in HEK293 cells; also: potency is read from the fitted curve at half-maximal effect; % is scaled to controls: 0 for no effect and ±100 for the full control effect; nearly all actives have a fitted effect of over 50% in size
CHX counter: Cycloheximide Counterscreen for Small Molecule Inhibitors of Shiga Toxin; actives 12% (n = 300,000); max response, %; cell reporter, cycloheximide protein synthesis inhibition counterscreen; in the data active = max response mostly above about 13%, no sharp cut-off; inactive = mostly below about 14%; also: read at 38.3 µM for the half of the compounds with a filed dose; 0% is about no effect
Shiga inhibitor: A qHTS for Small Molecule Inhibitors of Shiga Toxin; Vero cells, Shiga toxin protein synthesis inhibition reporter; inhibition, % at 38.7 µM; actives 9.2% (n = 290,000); in the data active = inhibition mostly above about 28%, no sharp cut-off; inactive = mostly below about 43%; also: 0% is about no effect
AMA1-RON2 inh: qHTS for Inhibitors of AMA1-RON; Towards Development of Antimalarial Drug Lead: Primary Screen; AID 720542, 2013; Plasmodium falciparum AMA1 (3D7) - RON2 peptide interaction; AlphaScreen AMA1-biotinylated RON2 peptide binding; actives 0.2% (n = 360,000); Potency, µM (doses to about 58.2 µM), for the others: top-dose activity change, negative = inhibition, actives largely listed as inhibitors; active = well fitted inhibition curve with a large enough effect; inconclusive = small, poorly fitted or top-dose-only effect; inactive = no such curve, though single readings can be large or run the other way;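 also: potency is read from the fitted curve at half-maximal effect; 0% = vehicle wells and -100% = peptide control; nearly all actives have a fitted effect of over 45% in size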
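AMA1 (3D7) with his tag at 25 nM final met compounds first, then biotinylated RON2 peptide at 25 nM; detection used donor plus acceptor beads, 10 µg/mL apiece, read by AlphaScreen after 30 min at room temperature.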
Marburg entry inh: qHTS for inhibitors of binding or entry into cells for Marburg Virus | Potency, µM (top dose mostly 37.8 µM), without a hit: at the top dose activity change, negative = inhibition, hits mostly inhibitors | actives 1.8% (n = 300,000) | Marburg virus pseudotyped entry inhibition, cell reporter; calls by dose curve; tested in HEK293 cells; also: potency is read from the fitted curve at half-maximal effect; % is scaled to controls: 0 for no effect and ±100 for the full control effect
* marks the source's active call; other numbers are inactive results; ? = inconclusive; nt = not tested or not shown; + = active, no number; [ ] = remark or other dose.

SMILES | Lassa entry inh | CHX counter | Shiga inhibitor | AMA1-RON2 inh | Marburg entry inh
Cc1ccc(CSc2nc3ccncc3[nH]2)cc1 | nt | 15.2 | -3.5 | -0.1% | nt
COc1ccc(CNC(=O)CSc2nc3ccc(N)cc3s2)cc1 | -13.4% | -1.6 | -8.8 | 70.4% | ?
NC(=O)C1CCN(C2=C(NS(=O)(=O)c3ccc(Cl)cc3)C(=O)c3ccccc3C2=O)CC1 | nt | -0.3 | 11.1 | ? | nt
COc1ccccc1NC(=O)C/C(C)=N/NC(=O)c1ccccn1 | ? | 33.4* | 63.2* | 58.9% | ?
COc1ccc2c(c1)CCc1c(C(=O)NCC(C)C)noc1-2 | nt | 39.3* | 178.4* | -16.6% | nt
Nc1nc2c(ncn2[C@@H]2O[C@H](CNCc3ccc(Oc4cc(-n5cccn5)ncn4)cc3)[C@@H](O)[C@H]2O)c(=O)[nH]1 | nt | nt | nt | 13.2% | nt
O=C(c1ccc2c(c1)CCCC2)N1CCN(c2nc3c(F)cccc3s2)CC1 | 0.7%[46.1 µM] | nt | nt | nt | nt
CC1CCCC(NC(=S)Nc2ccc(SC(F)F)cc2)C1C (stereo not given) | ? | 25.1* | 35.8 | 19.0% | ?
CCC(C)c1ccc(O)c(NC(=O)c2cccnc2)c1 (stereo not given) | 1.3% | -1.9 | -15.3 | 13.6% | -1.0%[46.1 µM]
Cc1nc2ccccc2c(=O)n1NC(=O)c1cccc(Cl)c1 | ? | 1.8 | -6.3 | 2.4% | 4.6%
Cc1ccc(C2NNC(=O)C2NC(=O)c2ccccc2)cc1 (stereo not given) | 11.4% | 38.7* | 33.0* | -7.6% | ?
N=c1c2c(n(Cc3ccc(Cl)cc3)c3c1CCC3)CCC2 | ? | -4.8 | -5.1 | -6.1% | ?
COc1cc(CN(C)Cc2cc(=O)oc3cc(C)c(Cl)cc23)ccc1OC(F)F | ? | 21.6 | 50.0* | -0.5% | ?
Clc1cc(Cl)c2nc(N3CCOCC3)sc2c1 | 20.6% | 31.0* | 51.2* | -0.4% | 19.8%
COc1ccc(N2C(=O)N3[C@H](c4ccccc4)[C@@H](C)C[C@H]4c5ccccc5C[C@]43C2=O)cc1 | nt | nt | nt | nt | 2.0%[14.2 µM]
COc1ccc(-c2cn3c(C)c(C(=O)Nc4cccc(C)n4)sc3n2)cc1 | ? | 12.3* | -2.4 | -2.5% | ?
c1cnc(Oc2ccc3oc4ccccc4c3c2)nc1 | -37.0% | 43.9* | 56.1* | -2.9% | ?
CCCN1CCN(C(=O)c2noc3c2COc2ccc(C)cc2-3)CC1 | nt | 16.9* | 54.1* | -2.1% | nt
O=C(N/N=C/c1ccc[nH]1)c1ccccc1O | -13.1% | 36.9* | 39.9* | -6.2% | -16.8%[14.2 µM]
CCOC(=O)N1CCN(C(=O)c2cc3cc(C)ccc3[nH]2)CC1 | nt | -1.2 | -5.3 | -1.0% | nt
COc1ccc(C)cc1NC(=O)C(Sc1nnc(-c2ccncc2)n1-c1ccc(Cl)cc1)c1ccccc1 (stereo not given) | ? | -4.8 | 13.5 | -29.9% | ?
O=C(COc1ccc(Br)cc1)N1CCc2ccccc21 | ? | 26.7* | 111.1* | 17.8% | ?
COc1ccc(NC(=O)c2cccc3ccccc23)cc1 | 9.9%[46.1 µM] | 20.0* | 20.7 | 12.5% | ?
Cc1ccc(-c2cc(C(=O)N(C)CC(=O)Nc3ccccc3Br)c3ccccc3n2)o1 | -17.0% | nt | nt | 2.5% | ?
COc1cccc(NC(=O)CSc2nc3c(sc4ccccc43)c(=O)n2CCN(C)C)c1 | ? | -7.9 | -11.7 | 42.7% | ?
SMILES | Lassa entry inh | CHX counter | Shiga inhibitor | AMA1-RON2 inh | Marburg entry inh
Cc1cccc(NC(=O)c2ccc(N(C)C3CCCCC3)c([N+](=O)[O-])c2)n1 | ? | 20.7* | 58.4* | ? | ?
CCN(CC)c1ccc(NC(=O)c2ccc(Br)o2)c(C)c1 | 11.4%[14.3 µM] | 16.2 | 27.9* | ? | -21.1%
Cc1ccc(N2CC(c3nnc(Cc4ccc(Cl)cc4)o3)CC2=O)cc1 (stereo not given) | -1.3%[46.1 µM] | nt | nt | nt | -23.8%[46.1 µM]
Cn1cc(Cl)c(-c2nc3ccccc3[nH]2)n1 | -3.6% | 25.6* | 70.7* | -1.1% | 2.5%
C#CCNC(=O)c1cc2sccc2n1C | nt | 13.3 | -18.2 | ? | nt
CCC(=O)Nc1nc2ccc(NC(=O)COc3ccccc3)cc2s1 | -0.2%[46.1 µM] | 11.6 | -7.6 | -1.0% | ?
CC(=O)N(C)c1ccc(NC(=O)Nc2ccccc2C)cc1 | 16.8%[46.1 µM] | 39.1* | 81.5* | -2.0% | ?
O=C(Nc1ccc(Cl)cc1)Nc1nccs1 | -14.4% | 30.4* | 47.1* | -2.7% | -17.3%
CCCOC(=O)c1c(N)sc(C(=O)OCC)c1C | -19.5% | 37.3* | + | -20.4% | 35.8%
C=CCOc1ccc(/C=C/C(C)=N\O)cc1 | -4.7% | 50.3* | 85.0* | -7.4% | 1.7%
Cc1nc(NC(=O)CCl)sc1C(=O)N(C)C | nt | -3.0 | 22.5 | 4.1% | nt
CCC(=O)N1CCN(c2ccccc2NC(=O)COc2ccc(C(C)C)cc2)CC1 | nt | -2.6 | -5.1 | 8.3% | nt
Cc1cccc(NC(=O)c2n[nH]c([N+](=O)[O-])c2Br)c1C | ? | 21.5* | 67.3* | 12.0% | ?
CN(C)c1ccc(C2NC(=O)c3ccccc3N2)cc1 (stereo not given) | ? | 46.4* | 65.8* | -17.0% | 10µM*
CC(C(=O)NCc1ccco1)n1cc(C(=O)c2ccco2)c2ccccc21 (stereo not given) | -0.4% | 14.9* | -3.4 | 14.6% | -2.6%
CC1(C)CCC(=O)c2ccccc21 | 1.0% | nt | nt | -3.9% | 0.8%
Cc1cc(Cl)ccc1NC(=O)CN1C(=O)C(=O)c2ccccc21 | -9.9%[46.1 µM] | nt | nt | nt | -20.6%[46.1 µM]
Cc1cc2[nH]c(=O)c(=O)[nH]c2cc1S(=O)(=O)Nc1cccc(C(F)(F)F)c1 | 3.5%[46.1 µM] | nt | nt | nt | nt
CCOc1ccc(CCNC(=O)Cn2nc(-c3ccc(C)cc3)ccc2=O)cc1OCC | 15.4%[46.1 µM] | nt | nt | nt | nt
Cc1cc(C)n2ncc(C(=O)NCc3cccnc3)c2n1 | -2.9% | 10.9 | 10.6 | 8.0% | 3.4%
COc1cccc(C(=O)OCc2ccccc2C#N)c1O | 10.5% | 21.1* | 35.8 | 8.0% | ?
CC(=O)Nc1sc(N/N=C/c2ccc(O)cc2)nc1-c1ccc(C)cc1 | nt | 11.1 | 15.5 | 73.3% | nt
Cc1ccsc1C1Nc2ccccc2C(=O)N1O (stereo not given) | 1.6% | 20.2* | 46.6* | 22.5% | ?
O=C(COc1cccc2c1CCN(Cc1ccc(Br)cc1)C2=O)N1CCOCC1 | ? | -4.7 | 24.5 | -1.0% | ?
O=C(CCN1C(=O)C2C3CCC(C3)C2C1=O)Nc1ccc(Br)cc1 (stereo not given) | -4.1% | 11.8* | -37.9 | -8.8% | -10.1%

Screens as filed in PubChem.
